Test results reported in PubChem BioAssay (NCI).
The panel holds about 83,000 compounds, 20% with a hit somewhere; the sample as a whole holds those more often.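 Method: cells in 96-well plates; compound added at one concentration; 48 h incubation; percent growth measured; values under 10 scored active.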 Activity calls are given as the source filed them.

What follows are compounds tested on RPMI-8226 leukemia (assay: NCI-60 one-dose screen, 48 h (100 = growth as untreated, 0 = no growth, -100 = all killed)). Conditions: 10 µM unless noted.
Experimental: Growth inhibition of the RPMI-8226 human tumor cell line is measured as a screen for anti-cancer activity. Cells are grown in 96 well plates and exposed to the test compound for 48 hours. Compounds are tested at a single concentration, which is 10^-5 M for most compounds. The reported endpoint is percent growth (GI% or GIPRCNT), where numbers from 0 - 100% represent growth inhibition, and numbers from -100% - 0 represent cell death. For example, a value of 40 represents 60% growth inhibition. A value of 0 means no net growth occurred over the course of the experiment. A value of -40 indicates 40% of cells at the beginning of the experiment died by the end of the experiment. A value of -100 means all cells are dead at the end of the experiment.
NCI-60 Human Tumor Cell Lines Screen was performed using the standard one-dose NCI protocol, which is described in more detail at https://dtp.cancer.gov/discovery_development/nci-60/default.htm.
Compounds with GIPRCNT values below 10 were considered active. Activity score was based on GIPRCNT using the following formula: […]
Score is 0 for GIPRCNT values of 100 or above, 50 for GIPRCNT values of 0, and 100 for GIPRCNT values of -100.

SMILES | growth
C[C@]12O[C@H](C[C@]1(O)CO)n1c3ccccc3c3c4c(c5c6ccccc6n2c5c31)CNC4=O | -41.3% (active)
COC(=O)[C@]12CC[C@@H](C)[C@H](C)[C@@H]1C1=CC[C@@H]3[C@@]4(C)C(c5cnco5)=C[C@@](C)(CO)C4=CC[C@@]3(C)[C@]1(C)CC2 | 26.1% (inactive)
Cc1nc(N)sc1-c1ccnc(Nc2ccc(N3CCOCC3)cc2)n1 | 31.4% (inactive)
CN(C)C[C@@H]1CCn2cc(c3ccccc32)C2=C(C(=O)NC2=O)c2cn(c3ccccc23)CCO1 | -18.8% (active)
O=S1(=O)OC(c2ccc(O)c(Cl)c2)(c2ccc(O)c(Cl)c2)c2ccccc21 | 104% (inactive)
C=CC(=O)N(C)[C@H]1C[C@H]2OC(C)(C1OC)n1c3ccccc3c3c4c(c5c6ccccc6n2c5c31)C(=O)NC4 (stereo not given in full) | -11.3% (active)
O=C(NOCCO)c1ccc2cncn2c1Nc1ccc(I)cc1F | 72.8% (inactive)
CCN(CCN(C)C)C(=O)CNCc1cc(C(N)=O)ccn1 | 96.1% (inactive)
COc1cnc2c(c1)C(=O)c1c-2n(CCCN2CCC(N)CC2)c(=O)c2cc([N+](=O)[O-])ccc12 | 39.6% (inactive)
COc1cc2ncnc(Oc3cccc(NC(=O)Nc4cc(C(C)(C)C(F)(F)F)on4)c3)c2cc1OC | 30.6% (inactive)
O=C1C=CC2(NN=C(c3ccccc3)N2c2ccc(Cl)cc2)c2cccc(O)c21 (stereo not given) | 64% (inactive)
CCN1CCN(c2nc(C)cc(N(CCNc3ccnc4cc(Cl)ccc34)Cc3ccc4c(c3)OCO4)n2)CC1 | -30.4% (active)
C=CC(=O)N1CCC[C@H](n2c(=O)n(-c3ccc(Oc4ccccc4)cc3)c3c(N)ncnc32)C1 | 76.4% (inactive)
COC(=O)[C@@H](NC(=O)[C@@H](OC)[C@@H]1Cc2cc3cc(OC4CC(OC5CC(O)C(O)C(C)O5)C(O)C(C)O4)c(C)c(O)c3c(O)c2C(=O)[C@H]1OC1CC(OC2CC(OC3CC(C)(O)C(O)C(C)O3)C(O)C(C)O2)C(O)C(C)O1)C(C)C (stereo not given in full) | -1.18% (active)
O=C(Nc1cccc([N+](=O)[O-])c1)c1ccc(Cl)c(Cl)c1 | 79.1% (inactive)
CC(C)=CCc1cc2c(cc1O)C1=C(C(=O)C3=C(C1=O)S(=O)(=O)CCN3)C(C=C(C)C)O2 (stereo not given) | 9.78% (active)
CCN1CCN(Cc2ccc(Cc3ncc(F)c(-c4cc(F)c5nc(C)n(C(C)C)c5c4)n3)nc2)CC1 | 44.8% (inactive)
O=C(Cc1ccc(/C=C/C(=O)c2ncc[nH]2)cc1)Nc1ccc(S(F)(F)(F)(F)F)cc1 | -17.6% (active)
C[C@@H](N)c1ccc(C(=O)Nc2ccnc3[nH]ccc23)cc1 | 64.7% (inactive)
CCN1CCN(Cc2ccc(NC(=O)Nc3nc(-c4cc(OC)c(OC)c(OC)c4)cs3)cc2C(F)(F)F)CC1 | -26% (active)

SMILES | growth
O=C(NOC[C@H](O)CO)c1ccc(F)c(F)c1Nc1ccc(I)cc1F | 59.7% (inactive)
COc1cc(C2CC(c3ccc(Cl)cc3)=NN2c2ccc(Cl)cc2)cc(OC)c1OC (stereo not given) | 83.3% (inactive)
Cc1ccsc1C(NC(=O)c1ccccc1)c1cc(Cl)c2cccnc2c1O (stereo not given) | 13.8% (inactive)
CO[C@H]1C[C@@H]2CC[C@@H](C)[C@@](O)(O2)C(=O)C(=O)N2CCCC[C@H]2C(=O)O[C@H]([C@H](C)C[C@@H]2CC[C@@H](OP(C)(C)=O)[C@H](OC)C2)CC(=O)[C@H](C)/C=C(\C)[C@@H](O)[C@@H](OC)C(=O)[C@H](C)C[C@H](C)\C=C/C=C/C=C/1C | 34.8% (inactive)
COc1c(OCCCN2CCOCC2)ccc2c3n(c(=NC(=O)c4cnc(N)nc4)nc12)CCN3 | 11.3% (inactive)
CCc1nc2ccc(Cc3ccc(C(=O)NO)cc3)cc2c(=O)n1CCc1ccccc1 | 6.11% (active)
CN1CCN(Cc2ccc(NC(=O)c3[nH]ncc3Nc3ncnc4sc5c(c34)CCCC5)cc2)CC1 | -32.1% (active)
CC(=O)NCC(=O)N1[C@@H]2CC[C@H]1c1ccc(Nc3ncc(C(F)(F)F)c(NC4CCC4)n3)cc12 | 71.4% [2.5 µM] (inactive)
Cc1cc(Nc2ncc(Cl)c(Nc3ccccc3S(=O)(=O)C(C)C)n2)c(OC(C)C)cc1C1CCNCC1 | -56.7% (active)
CNc1ncc2cc(-c3cc(NC(=O)NCCC(C)(C)C)c(F)cc3C)c(C)nc2n1 | 21% (inactive)
Clc1ccc2c(NCCNc3nc(N4CCCC4)nc4ccccc34)ccnc2c1 | -18.2% (active)
O=C(Cc1ccc(/C=C/C(=O)c2ncc[nH]2)cc1)Nc1ccc(Br)cc1 | -13.3% (active)
O=C1NC(=O)C(c2cnc3ccccn23)=C1c1cn2c3c(cc(F)cc13)CN(C(=O)N1CCCCC1)CC2 | 60.8% (inactive)
COc1cc2cc(NCc3ccc(F)cc3)nc(C)c2cc1OC | 14.2% (inactive)
CCCCCCCCCNCCCCCCCCC | -22.4% (active)
O=C(/C=C/c1ccc2c(c1)OCO2)c1c(O)c2ccccc2oc1=O | 115% (inactive)
Cn1ncc(Cl)c1-c1cc(C(=O)N[C@H](CN)Cc2ccc(F)c(F)c2)oc1Cl | -5.77% (active)
COc1cc(Nc2ncc3c(n2)-c2ccc(Cl)cc2C(c2c(F)cccc2OC)=NC3)ccc1C(=O)O | 82.7% (inactive)
Cc1nc2cc(-c3nn(C(C)C)c4ncnc(N)c34)ccc2o1 | -9.63% (active)
CC(C)[C@@H]1CC[C@]2(CO2)[C@@H]2C(=O)OCC(C(=O)O)=C[C@H]21 | -34.6% (active)
